{"source": "ChEMBL document CHEMBL3988442", "about": "“University of Dundee, Small-Polar-MMV Screening Library” (2021)", "note": "Screen size: about 48,000 compounds; about 13,000 (27%) showed an effect of 50% or more. This is one part of the list.", "data": [{"test_system": "Wolbachia pipientis", "experiment": "Anti-Wolbachia Cell-Based Screen", "format": "functional", "parameters": "scale not given: in the data most compounds retested in dose-response had high values", "details": "5 µM", "units": {"Percent Effect": "%"}, "values": [{"molecule": "CCc1nc(C2CCCN(C(=O)c3cn(C)nc3C)C2)no1", "note": "(centres undefined)", "Percent Effect": -1.661}, {"molecule": "Cc1ccc(C2CN(C(=O)c3c(C)cc(C)[nH]c3=O)CCO2)c(C)c1", "note": "(centres undefined)", "Percent Effect": 7.803}, {"molecule": "CC(C)c1cccc(NC(=O)N2CC(N(C)C)C2)c1", "Percent Effect": -4.396}, {"molecule": "CCOCCNC(=O)c1cc(Br)c2c(c1)OCCO2", "Percent Effect": -10.75}, {"molecule": "Cc1ccc(NCc2cncc3c2CCN(Cc2ccccn2)C3)nn1.Cl.Cl", "Percent Effect": 108.9}, {"molecule": "CC(C)N1CCN(C(=O)Nc2cnn(CC(N)=O)c2)CC1", "Percent Effect": 2.959}, {"molecule": "COc1ccnc(N(C)Cc2ccccc2O)n1", "Percent Effect": -0.8473}, {"molecule": "CC(C)CN1CCN(C(=O)NCc2cccnc2-n2cccn2)CC1", "Percent Effect": 4.797}, {"molecule": "N[C@@H]1c2ccccc2C2(CCN(C(=O)c3ccc(=O)[nH]c3)CC2)[C@H]1O", "Percent Effect": 2.656}, {"molecule": "CCCc1nnc([C@H]2CCN(Cc3ncc[nH]3)C2)o1", "Percent Effect": 2.62}, {"molecule": "Cc1ccc(C(=O)N2CCCCC2CNC(N)=O)s1", "note": "(centres undefined)", "Percent Effect": -21.76}, {"molecule": "Cc1ccc(C(=O)N2CCc3c(CNS(C)(=O)=O)cncc3C2)o1.Cl", "Percent Effect": -12.96}, {"molecule": "CN(C)CCn1c2c(ccc1=O)CCN(C(=O)c1ccoc1)CC2.O=C(O)C(F)(F)F", "Percent Effect": 107.6}, {"molecule": "NC(=O)C1CCN(CCc2ccc(NCc3ccoc3)cc2)CC1", "Percent Effect": -9.363}, {"molecule": "Cn1cnc2c1CCN(CC(O)c1ccc(S(C)(=O)=O)cc1)C2", "note": "(centres undefined)", "Percent Effect": 1.592}, {"molecule": "Nc1nc(CN2CCN(c3nccs3)CC2)cs1", "Percent Effect": -10.1}, {"molecule": "CCN1CCN(C)C(=O)C12CCN(Cc1cccc(C)c1)CC2.O=C(O)C(F)(F)F", "Percent Effect": -18}, {"molecule": "CN(Cc1ncc[nH]1)CC(c1cccs1)N1CCOCC1", "note": "(centres undefined)", "Percent Effect": -1.486}, {"molecule": "Cn1ncnc1CNC1CCc2cc(Cl)ccc21", "note": "(centres undefined)", "Percent Effect": -6.658}, {"molecule": "CCn1nnc2cc(C(=O)N3CCCC3Cn3cc(C)cn3)ccc21", "note": "(centres undefined)", "Percent Effect": -10.21}, {"molecule": "Cc1cc2ccccc2n1CCC(=O)NCc1ncc[nH]1", "Percent Effect": -13.5}, {"molecule": "CN(C)C1CCN(C(=O)c2n[nH]c3c2CCN(CC2CCC2)C3)CC1", "Percent Effect": 111.2}, {"molecule": "O=C(Nc1ccc(F)cc1F)N(CCC(F)(F)F)C[C@H](O)CO", "Percent Effect": -18.87}, {"molecule": "N#Cc1ccc2c(c1)CN(C(=O)c1nc[nH]n1)C2c1cnco1", "note": "(centres undefined)", "Percent Effect": -15.48}, {"molecule": "COc1ccc(CCC(=O)NCCN2CCC(c3cccs3)CC2)cc1", "Percent Effect": 160.9}, {"molecule": "O=C(Cc1ccccc1Br)NCC(=O)Nc1cn[nH]c1", "Percent Effect": -11.75}, {"molecule": "O=C1CC(NS(=O)(=O)NCc2ccccc2)CN1c1ccccc1Cl", "note": "(centres undefined)", "Percent Effect": 6.599}, {"molecule": "NC(=O)CS(=O)(=O)Cc1ccc(F)cc1", "Percent Effect": 3.461}, {"molecule": "COCCN(Cc1nc2c(cnn2C)c(=O)[nH]1)C(C)c1ccccc1", "note": "(centres undefined)", "Percent Effect": 98.63}, {"molecule": "CC(C)(C)C(=O)N[C@H]1C[C@@H](Cc2cc(CN3CCOCC3)on2)C1(C)C", "Percent Effect": -2.41}, {"molecule": "CCC(=O)NC1CCCN(C(=O)Nc2cccc(COC(C)C)c2)C1", "note": "(centres undefined)", "Percent Effect": -15.38}, {"molecule": "CCOCCCn1c(NC(=O)c2cnn(C)c2)nc2ccccc21", "Percent Effect": -0.9199}, {"molecule": "CC(C)C(=O)N1CCc2onc(C(=O)NCCN(C)C)c2C1.O=C(O)C(F)(F)F", "Percent Effect": 7.945}, {"molecule": "CC(C)NC[C@H]1COCc2nc3cccnc3n21", "Percent Effect": -0.2965}, {"molecule": "COc1ccc(CN2CCCC(Cn3nc(C)nc3C)C2)cc1F", "note": "(centres undefined)", "Percent Effect": -3.884}, {"molecule": "COC(=O)C1CCCN1C(=O)c1cc(CC(C)C)no1", "note": "(centres undefined)", "Percent Effect": -6}, {"molecule": "CCN(CC)c1ccc(C2C3=C(COC3=O)Nc3[nH]nc(C)c32)cc1", "note": "(centres undefined)", "Percent Effect": 4.109}, {"molecule": "CC(c1cccnc1)N(C)C(=O)NCCOc1ccc(C#N)cc1", "note": "(centres undefined)", "Percent Effect": 102.9}, {"molecule": "CCS(=O)(=O)N1CCC2(CCN(Cc3nccs3)CC2)CC1.O=C(O)C(F)(F)F", "Percent Effect": 12.02}, {"molecule": "Cn1cc(-c2cnc(N3CCOCC3)nc2)cc1C(=O)O", "Percent Effect": -1.361}, {"molecule": "Cc1noc(C)c1CN1CCN(Cc2nccn2C)CC1", "Percent Effect": -9.314}, {"molecule": "O=C(Cc1cccc(F)c1)NCCNCc1ccc2c(c1)CCO2", "Percent Effect": -2.552}, {"molecule": "CC(=O)N1CCN(Cc2nccs2)CC2(CC(=O)N(C)C2)C1.O=C(O)C(F)(F)F", "note": "(centres undefined)", "Percent Effect": 92.61}, {"molecule": "COCC1CN(CC2CC2)Cc2ncn(CC3CC3)c21", "note": "(centres undefined)", "Percent Effect": 123}, {"molecule": "CCc1nc(C)ncc1C(=O)N1CC(=O)N(C)c2ccccc21", "Percent Effect": -0.2346}, {"molecule": "COCC1c2c(cnn2C)CCN1Cc1ccc(F)cc1.O=C(O)C(F)(F)F.O=C(O)C(F)(F)F", "note": "(centres undefined)", "Percent Effect": 5.645}, {"molecule": "CC(C)c1ccc(CC2(C)Cc3cc(CC(=O)O)ccc3O2)cc1", "note": "(centres undefined)", "Percent Effect": 103.5}, {"molecule": "O=C(c1ccnn1-c1ccc2ccccn12)N1CCOCC1", "Percent Effect": 95.26}, {"molecule": "CCn1c(C)nnc1CN(C)C1CCN(Cc2c(C)noc2C)C1", "note": "(centres undefined)", "Percent Effect": -8.892}, {"molecule": "COc1cc(CNc2ccccc2Cl)ccc1OCC(=O)O", "Percent Effect": 86.61}, {"molecule": "Nc1nccc(NCc2cc3n(n2)CCCN(C2CCCCC2)C3)n1", "Percent Effect": 13.65}, {"molecule": "O=C(O)CCCC(=O)N1CCC(c2noc3cc(F)ccc23)CC1", "Percent Effect": 110.7}, {"molecule": "Cc1cn([C@H]2CCNC[C@]2(C)O)c(=O)[nH]c1=O", "Percent Effect": 91.37}, {"molecule": "COCCNC(=O)Nc1cc2c(cc1SC)OCCO2", "Percent Effect": 8.638}, {"molecule": "CCS(=O)(=O)c1ncc(CN(C)Cc2cccc(OC)c2)n1CCOC", "Percent Effect": -4.749}, {"molecule": "Cn1cc(NC(=O)c2ccccn2)cc(Cl)c1=O", "Percent Effect": -1.878}, {"molecule": "CNC(=O)c1n[nH]c2c1C(c1cccc3c1OC(C)(C)C3)CC(=O)N2", "note": "(centres undefined)", "Percent Effect": 27.3}, {"molecule": "Cc1ccoc1C(=O)NCC(Cc1ccc(F)cc1)C(N)=O", "note": "(centres undefined)", "Percent Effect": 7.737}, {"molecule": "Cc1cc(C(=O)N(C)Cc2ccccc2OCC(C)C)cc(=O)[nH]1", "Percent Effect": 5.839}, {"molecule": "COc1ncccc1NC(=O)N(C1CC1)C(C)C(C)C", "note": "(centres undefined)", "Percent Effect": 116}, {"molecule": "CCN1CCC2(CC1)CC(CC(=O)N(C)C)c1ccc(F)cc12", "note": "(centres undefined)", "Percent Effect": 112.9}, {"molecule": "Cn1ccc2ccnc(CC3CN(C(=O)C4CCC(F)(F)CC4)C3)c21", "Percent Effect": -0.631}, {"molecule": "N[C@@H]1CCN(Cc2ccccc2CS(=O)(=O)c2ccccc2)C[C@H]1O", "Percent Effect": -11.48}, {"molecule": "O=C(O)c1c[nH]c2cc(NS(=O)(=O)c3cc(F)ccc3Cl)ccc12", "Percent Effect": 93.61}, {"molecule": "COc1ccc(CN2CCC3(CC2)CC(c2cccnc2)CO3)cc1.O=C(O)C(F)(F)F.O=C(O)C(F)(F)F", "note": "(centres undefined)", "Percent Effect": 103.1}, {"molecule": "CC(C)S(=O)(=O)CCN1CCN(C(C#N)c2ccccc2)CC1", "note": "(centres undefined)", "Percent Effect": 88.63}, {"molecule": "Cl.OC[C@H]1CC[C@]2(CC1)CN(Cc1ccccn1)Cc1ccccc1O2", "Percent Effect": -8.81}, {"molecule": "Cc1cc(CN(C)Cc2cc3c(cc2OC(F)F)OCO3)on1", "Percent Effect": -6.74}, {"molecule": "N#Cc1cnc(NCCCN2C(=O)COc3ccccc32)c(Cl)c1", "Percent Effect": 9.033}, {"molecule": "CCC(=O)N1CC[C@H]2[C@H](C[C@@H](CN3CCCC3)N2c2nccs2)C1.O=C(O)C(F)(F)F.O=C(O)C(F)(F)F", "Percent Effect": 104}, {"molecule": "CNS(=O)(=O)c1ccc(C(=O)NC2CCc3nc(C)cn3C2)o1", "note": "(centres undefined)", "Percent Effect": -2.01}, {"molecule": "COC(=O)C(NC(=O)CCc1ccco1)c1cc(F)ccc1F", "note": "(centres undefined)", "Percent Effect": 117.5}, {"molecule": "Cc1cc(CC2COc3ccccc3C2)cnc1N", "note": "(centres undefined)", "Percent Effect": -19.29}, {"molecule": "NC(=O)C1CCN(C(=O)c2ccn(-c3ccc(F)cc3)n2)C1", "note": "(centres undefined)", "Percent Effect": -7.383}, {"molecule": "O=C(c1ccoc1)N1CCCN(C(=O)c2ccc(C3CCCN3)s2)CC1", "note": "(centres undefined)", "Percent Effect": 16.47}, {"molecule": "CN(C)C(=O)N1CCC2(CC1)CCN(c1ncccn1)C2.O=C(O)C(F)(F)F", "Percent Effect": 115.8}, {"molecule": "Cc1ccccc1C1CCN(CCn2cc(-c3nccn3C)nn2)C1", "note": "(centres undefined)", "Percent Effect": -7.795}, {"molecule": "CC(=O)NC(C)(C)C(=O)Nc1ncc(Cc2ccc(C)c(F)c2)s1", "Percent Effect": 7.127}, {"molecule": "CSCCNC(=O)C1CCC(=O)N(C2CCCC2)C1", "note": "(centres undefined)", "Percent Effect": -26.76}, {"molecule": "CCN1CCCC(O)(CNCc2ccc3c(c2)OCO3)C1", "note": "(centres undefined)", "Percent Effect": -9.558}, {"molecule": "c1ccc(C2CN(c3ncnc4[nH]cnc34)CCO2)cc1", "note": "(centres undefined)", "Percent Effect": 11.05}, {"molecule": "CC(=O)N1CCC(c2cccc(NC3CCOCC3)n2)CC1", "Percent Effect": 84.73}, {"molecule": "Cc1cccc(CN2CCCC(O)(CNCCN3CCCCC3)C2=O)c1", "note": "(centres undefined)", "Percent Effect": -21.92}, {"molecule": "O=C(O)C(c1ccc2c(c1)OCCO2)N1CCC(N2CCSCC2)CC1", "note": "(centres undefined)", "Percent Effect": 114.8}, {"molecule": "CC(=O)N[C@@H]1CN(Cc2ccccc2C(=O)O)C[C@H]1C(C)C", "Percent Effect": -2.27}, {"molecule": "COCCN(C)c1ccc(NCc2cccnc2)nc1", "Percent Effect": -2.901}, {"molecule": "O=C(NCC1CC1)[C@@H]1CCO[C@@H]2CCN(c3ncccn3)C[C@@H]21.O=C(O)C(F)(F)F", "Percent Effect": -3.49}, {"molecule": "O=C(Nc1cnccn1)[C@@H]1CC[C@@H]2[C@@H](CCN2Cc2nccs2)O1.O=C(O)C(F)(F)F", "Percent Effect": 114.9}, {"molecule": "CC(C)c1ccc(C(N)c2cccs2)cc1", "note": "(centres undefined)", "Percent Effect": -4.854}, {"molecule": "CN(C)CC1CN(c2ncnc3[nH]ccc23)CCO1", "note": "(centres undefined)", "Percent Effect": 4.502}, {"molecule": "CC(C)N(C)Cc1nnc2n1CCCN(c1cnccn1)C2", "Percent Effect": 115.4}, {"molecule": "CCOCCCNC(=O)CCSCc1csc(C)n1", "Percent Effect": 4.852}, {"molecule": "Cc1ccc(CN2C[C@@H]3[C@@H](C(=O)N4CCCC4)CCS(=O)(=O)[C@@H]3C2)cc1.O=C(O)C(F)(F)F", "Percent Effect": -5.739}, {"molecule": "O=C(C1CC(=O)N(c2n[nH]c3cc(Br)ccc23)C1)N1CCCC1", "note": "(centres undefined)", "Percent Effect": 93.67}]}]}
